# NR5A2 inv ag: suppresses constitutive activity of human LRH-1. O00482. HEK293T StAR-luciferase reporter, LRH-1 transfected, 24 h. inhibition, % at 3.6 µM. actives 0.13% (n = 360,000). AID 602396;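 active = inhibition above the mean inhibition of all tested compounds plus 3 SD, cut at about 73% in these data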;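 also: 0% = DMSO wells and 100% = reporter-only cells lacking LRH-1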
# Target sequence (O00482 whole entry, looked up): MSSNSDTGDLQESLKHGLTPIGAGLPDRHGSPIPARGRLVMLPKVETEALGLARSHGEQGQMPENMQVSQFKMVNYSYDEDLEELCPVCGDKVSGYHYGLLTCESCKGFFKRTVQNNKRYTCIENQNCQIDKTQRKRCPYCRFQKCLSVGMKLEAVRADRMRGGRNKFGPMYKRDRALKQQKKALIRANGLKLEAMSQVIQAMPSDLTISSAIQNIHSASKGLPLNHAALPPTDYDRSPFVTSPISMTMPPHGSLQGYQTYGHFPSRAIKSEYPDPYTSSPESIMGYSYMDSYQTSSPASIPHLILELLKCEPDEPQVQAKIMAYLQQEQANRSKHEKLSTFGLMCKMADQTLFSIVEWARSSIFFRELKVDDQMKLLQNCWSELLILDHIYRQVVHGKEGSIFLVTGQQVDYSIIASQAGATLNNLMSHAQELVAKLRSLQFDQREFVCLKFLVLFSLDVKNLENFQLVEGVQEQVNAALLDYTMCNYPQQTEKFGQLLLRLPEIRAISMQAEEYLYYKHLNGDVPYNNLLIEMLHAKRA
# Gli-Sufu antag: antagonists of Gli-Sufu signaling; Sufu-KO-LIGHT fibroblasts, Gli luciferase reporter luminescence; inhibition, % at 5 µM; actives 0.74% (n = 340,000); AID 588413;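 active = inhibition above about 55%, limit read from the data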;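 also: 0% = DMSO-treated cells and 100% = wells with medium but no cells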
# SRC3 inh: human NCOA3 inhibition. HEK293 GAL4-SRC3 luciferase reporter, luminescence. inhibition, % at 3.6 µM. AID 588352. actives 0.17% (n = 360,000). Q9Y6Q9;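 active = inhibition above a per-campaign cutoff, the mean of all compounds plus 3 SD, cut at about 60% in these data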;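 also: 0% = DMSO-treated cells and 100% = gossypol-treated cells at 36 µM; higher means less SRC3-driven luciferase light from the GAL4 reporter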
# NCOA2 inhibitor: inhibits human steroid receptor coactivator 2; Q15596; HEK293 GAL4-SRC2 luciferase reporter, luminescence; inhibition, % at 9 µM; actives 0.17% (n = 370,000); AID 651957;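 active = inhibition above the mean inhibition of all tested compounds plus 3 SD, set per campaign, cut at about 52% in these data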;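 also: 0% = DMSO treated cells and 100% = cells given Gossypol at 36 µM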
# COUP-TFII inh: inhibitors of human COUP-TFII (NR2F2); HEK293T NGFI-A luciferase reporter, luminescence; inhibition, % at 8.6 µM; actives 0.7% (n = 370,000); AID 686940;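 active = inhibition above a per-plate cutoff, mean inhibition of test wells between control levels plus 3 SD, cut at about 38% in these data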;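 also: cells cotransfected with COUP-TFII expression vector driving the NGFI-A reporter; 0% = median of COUP-TF2 test wells and 100% = reporter-only cells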
# NCOA1 inh: inhibits human SRC1 coactivator; HEK293 GAL4-SRC1 luciferase reporter, luminescence; inhibition, % at 3.6 µM; actives 0.12% (n = 360,000);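 active = inhibition above the campaign mean plus 3 SD, with each screening campaign given its own cutoff, cut at about 60% in these data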;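 also: 0% = DMSO treated cells and 100% = gossypol at 36 µM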
# Gli-Sufu confirm: Gli-SUFU antagonism confirmation, single concentration; inhibition, % at 5 µM; Sufu-KO-LIGHT cells, Gli luciferase reporter, luminescence; shares compounds with Gli-Sufu antag; actives 40% (n = 2,500);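 active = mean inhibition at 5 µM reaching about 45%, limit read from the data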;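 also: plate controls were DMSO-treated cells for no effect and wells lacking cells for full effect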
# Gli cytotox: cytotoxic in Gli-SUFU antagonist counter-screen | shares compounds with Gli-Sufu antag | Sufu-KO-LIGHT cells cytotoxicity, ATP luminescence | cytotoxicity, % at 5 µM | actives 32% (n = 2,500);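 active = mean cytotoxicity at 5 µM above about 25%, limit read from the data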;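 also: cells exposed to compound overnight for roughly 16 to 18 hours; plate controls were DMSO wells with cells for no effect and medium without cells for full effect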
# Wnt3a cs: counter-screen for Gli-SUFU antagonists: Wnt3a reporter inhibition; shares compounds with Gli-Sufu antag; actives 20% (n = 2,500); AID 651995; inhibition, % at 6.25 µM; Wnt-LIGHT cells, Wnt3a-driven luciferase reporter, luminescence;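 active = mean inhibition above about 25%, limit read from the data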
# VP16 Luc counter: inhibits VP16 reporter, flagging COUP-TFII antagonist hits. HEK293 Gal4-VP16 luciferase reporter, luminescence. inhibition, % at 8.5 µM. actives 25% (n = 2,500). AID 687007. shares compounds with COUP-TFII inh; in the data active = inhibition above about 13%
# COUP-TFII conf: confirmation of human COUP-TFII (NR2F2) inhibitors; shares compounds with COUP-TFII inh; HEK293 NGFI-A luciferase reporter, luminescence; inhibition, % at 8.5 µM; actives 45% (n = 2,500);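 active = mean inhibition over three repeats above a set limit taken from the earlier primary screen, cut at about 38% in these data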;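 also: 100% = cells given the luciferase reporter alone without the COUP-TF2 vector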
# * = called active by the depositor; / = no result given. A selection: hits, their analogues and other compounds. The true share with any hit is near 1.2%.
SMILES,NR5A2 inv ag,Gli-Sufu antag,SRC3 inh,NCOA2 inhibitor,COUP-TFII inh,NCOA1 inh,Gli-Sufu confirm,Gli cytotox,Wnt3a cs,VP16 Luc counter,COUP-TFII conf
NC(=O)c1ccc(N2CCN(S(=O)(=O)c3cccs3)CC2)c([N+](=O)[O-])c1,48,56*,34,-10,60*,16,65*,14,36*,5,56*
CCc1ccc2c(c1)CCCN2C(=O)c1ccccc1C(=O)O,10,51,-3,9,4,-29,27,1,-60,/,/
C[C@@H]1CN(c2ccc(N3CCNC[C@H]3C)cc2C#N)C[C@H](C)O1,/,/,/,1,27,/,/,/,/,/,/
Cc1nn(C)cc1CN1CCCC(C(=O)c2ccc(-c3ccccc3)cc2)C1 (stereo not drawn),1,54,10,1,-4,2,25,22,-59,/,/
O=C(COc1ccccc1)Nc1cc(C(F)(F)F)ccc1N1CCCC1,8,-11,-21,18,22,4,/,/,/,/,/
COc1cc(NC(=O)c2ccccc2Cl)ccc1NC(=O)c1cccs1,-93,-98,-43,-71,-36,-52,/,/,/,/,/
COc1ccc(CC2C(=O)NC(C)C(=O)N(C)C3Cc4ccc(cc4)Oc4cc(ccc4O)CC(C(=O)NC(C)C(=O)NC(C)C(=O)N2C)N(C)C3=O)cc1 (stereo not drawn),98*,91*,94*,76*,88*,94*,96*,90*,104*,19*,82*
Cc1nn(C)c(C)c1CN(Cc1nc(CCC(C)C)no1)C(C)C,48,79*,19,19,66*,19,73*,26*,51*,3,62*
COC(=O)COc1ccc(-c2nccc(-c3ccc(Br)cc3)n2)cc1,8,-4,-8,12,17,-10,/,/,/,/,/
COC(=O)CCCCCCCCCC[N+]1(C)CCCCC1,-4,2,11,-22,4,4,/,/,/,/,/
Cc1ccc(S(=O)(=O)NCc2ccncc2)cc1,47,71*,28,24,57*,1,57*,33*,21,4,40*
COc1cccc(NC(=O)CSc2nnc(-c3cc(C)n(-c4ccccc4)c3C)o2)c1,59,53,49,40,68*,43,69*,10,76*,30*,70*
CCN1CCN(C(=O)C2CCCN(c3ncnc4c3nc3n4CCCCC3)C2)CC1 (stereo not drawn),-2,50,9,3,-12,5,12,-1,3,/,/
CCC(O)C1CCN(C(=O)c2cc(COc3ccc4ncccc4c3)on2)CC1 (stereo not drawn),33,73*,1,4,72*,24,65*,20,40*,5,63*
COc1ccc(CCNc2ncnc3sccc23)cc1OC,36,75*,34,25,74*,13,80*,43*,41*,10,77*
CCn1c(/C=C/N(C)c2ccccc2)[n+](CC)c2ccc(Cl)cc21,0,85*,24,-9,20,3,89*,36*,42*,/,/
CC(C)c1ccc(NC(=O)O[C@H]2CC[C@@]34CCCN3C(=O)CCC[C@H]4[C@H]2C)cc1,/,/,/,/,13,/,/,/,/,/,/
COC(=O)C1=C(C)N(C)C(=NCc2ccc(OC)cc2)NC1c1cccc(Cl)c1 (stereo not drawn),/,/,/,-9,2,/,/,/,/,/,/
O=C(NCCCc1ccccc1)[C@H](Cc1ccccc1)NC1(C(=O)NCCc2c[nH]c3ccccc23)CCOCC1,/,/,/,/,12,/,/,/,/,/,/
c1ccc(-c2csc3ncnc(NCC4COc5ccccc5O4)c23)cc1 (stereo not drawn),56,84*,39,32,65*,15,88*,45*,26*,16*,82*
Cc1ccc(C)c(N2CCN(c3nc4ccccc4c(=O)n3Cc3ccccc3)CC2)c1,7,55,26,-1,-15,4,24,15,-6,/,/
CC(=O)Nc1cc(-c2nn(CC(=O)N3CCCCC3)c(=O)c3ccccc23)ccc1N1CCOCC1,-2,51,10,8,1,2,16,9,-25,/,/
Cc1ccc2nc3c(cc(S(=O)(=O)c4ccccc4)c(=N)n3Cc3ccco3)c(=O)n2c1,-77,51,-83,-29,-29,-72,-1,15,-39,/,/
COc1ccc(/C=C2\SC(=S)N(CCC(=O)N(CCO)c3ccccc3)C2=O)cc1OC,-4,11,13,-15,4,-16,/,/,/,/,/
CN1CCCCC(NC(=O)c2cccc([N+](=O)[O-])c2)C1=O (stereo not drawn),/,/,/,11,4,/,/,/,/,/,/
SMILES,NR5A2 inv ag,Gli-Sufu antag,SRC3 inh,NCOA2 inhibitor,COUP-TFII inh,NCOA1 inh,Gli-Sufu confirm,Gli cytotox,Wnt3a cs,VP16 Luc counter,COUP-TFII conf
CCc1ccccc1NC(=S)N(CCCN1CCN(C)CC1)Cc1cccs1,10,54,19,5,-2,0,17,4,14,/,/
CCOc1ccc(S(=O)(=O)NCc2ccncc2)cc1,47,82*,6,10,70*,9,79*,37*,47*,3,63*
O=C(COC(=O)c1cccnc1Nc1ccccc1F)NCCN1C(=O)CSC1=O,16,50,-11,-20,5,12,20,-3,-31,/,/
CC(=O)c1nnn(-c2nc(N)nc(N(c3ccccc3)c3ccccc3)n2)c1C,13,16,19,14,-3,2,/,/,/,/,/
Cc1ccc(C(C)C)c(OCc2ccc(C(=O)N/N=C/c3ccc(O)c(O)c3)cc2)c1,-27,67*,9,52,44*,-14,49*,29*,93*,19*,6
CSc1cccc(NS(=O)(=O)c2ccc3c(c2)CCN3C(C)=O)c1,9,71*,23,24,45*,19,60*,30*,27*,6,48*
COCCCNC(=O)CSc1nnc(-c2ccncc2)n1-c1ccc(OC)cc1,/,/,/,-13,-4,/,/,/,/,/,/
O=S(=O)(c1cc(F)ccc1F)N1CCN(c2ncnc3ccccc23)CC1,18,59*,19,23,51*,8,63*,58*,10,19*,53*
COc1ccccc1-n1c(=O)c2c3c(sc2n2c(SC)nnc12)CCC3,-14,52,11,6,0,4,15,-4,17,/,/
Cn1cc(CNC(=O)C2CCC(=O)N(Cc3ccccc3F)C2)cn1 (stereo not drawn),20,-3,16,-23,0,4,/,/,/,/,/
CC(C)(C)c1ccc(C(=O)O/N=C(\N)c2ccccn2)cc1,88*,86*,88*,86*,95*,90*,91*,19,102*,74*,101*

# Bioassay records: PubChem, several laboratories
